High-throughput results deposited in PubChem by several laboratories.
B2AR ag: human beta-2 adrenergic receptor agonism by FAP; P07550; Am2.2-beta2AR cells, FAP receptor internalization, flow cytometry; response, % (no concentration beside the values); actives 0.43% (n = 340,000); AID 504454;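 active = response above a set limit, near 3 SD of response in nonfluorescent compounds, cut at about 42% in these data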
A1 inh: inhibitors of the anti-apoptotic protein A1, read as caspase activation. MEF A1-2A-BIM cells, Caspase-Glo 3/7 luminescence, 3 h; percent of clofoctol response, vehicle zero. caspase activation, % (concentration not given with the values). actives 0.066% (n = 330,000);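 active = over half of replicate activation scores above 10%, or exactly half above 10 with the replicate mean above 10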
VLA-4 inh: inhibition in a human VLA-4 binding assay | P13612 | VLA-4 expressing cells, ligand binding flow cytometry | inhibition, % (about 7 µM as worked out from the volumes in the protocol) | actives 0.2% (n = 330,000) | AID 2557; in the data active = inhibition above about 50%
Target sequence (P13612 whole entry, looked up): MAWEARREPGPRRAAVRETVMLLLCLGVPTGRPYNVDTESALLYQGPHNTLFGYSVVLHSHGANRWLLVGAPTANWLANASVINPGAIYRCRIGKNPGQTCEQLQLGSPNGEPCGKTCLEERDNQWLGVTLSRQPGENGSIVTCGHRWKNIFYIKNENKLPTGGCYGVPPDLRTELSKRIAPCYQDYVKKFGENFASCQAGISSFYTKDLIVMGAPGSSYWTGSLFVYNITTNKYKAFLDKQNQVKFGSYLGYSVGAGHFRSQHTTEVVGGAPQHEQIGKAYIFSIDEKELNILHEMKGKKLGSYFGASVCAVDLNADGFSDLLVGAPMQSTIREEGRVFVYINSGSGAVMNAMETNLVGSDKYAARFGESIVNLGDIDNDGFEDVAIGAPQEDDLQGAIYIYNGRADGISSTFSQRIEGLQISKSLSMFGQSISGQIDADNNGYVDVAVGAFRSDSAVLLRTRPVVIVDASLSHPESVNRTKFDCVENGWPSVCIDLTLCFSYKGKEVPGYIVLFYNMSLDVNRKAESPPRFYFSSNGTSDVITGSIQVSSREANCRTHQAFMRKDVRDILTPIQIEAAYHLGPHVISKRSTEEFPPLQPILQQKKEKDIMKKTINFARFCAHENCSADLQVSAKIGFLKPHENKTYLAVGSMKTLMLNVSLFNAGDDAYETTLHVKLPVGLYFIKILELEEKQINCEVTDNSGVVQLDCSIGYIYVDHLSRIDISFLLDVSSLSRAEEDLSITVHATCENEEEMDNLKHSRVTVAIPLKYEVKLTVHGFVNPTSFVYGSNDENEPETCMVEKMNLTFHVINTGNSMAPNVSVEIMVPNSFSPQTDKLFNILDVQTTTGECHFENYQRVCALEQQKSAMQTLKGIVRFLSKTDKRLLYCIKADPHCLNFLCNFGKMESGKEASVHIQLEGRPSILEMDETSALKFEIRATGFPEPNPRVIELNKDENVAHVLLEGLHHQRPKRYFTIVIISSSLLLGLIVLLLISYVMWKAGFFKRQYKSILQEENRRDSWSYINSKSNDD
NTR1 agonist: NTR1 (human) agonism; NTR1-U2OS beta-arrestin-GFP spot imaging, agonist mode; activation, % at 20 µM; AID 493036; actives 0.17% (n = 330,000);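 active = activation at or above 40% of the spot to cytoplasm intensity ratio, with at least 20 cells analyzed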;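 also: 0% = DMSO without peptide and 100% = 100 nM NTR1 peptide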
GRK2 inh: blocks RNA aptamer binding to human GRK2; bead flow cytometry, FAM-aptamer displacement from GRK2; inhibition of aptamer binding, % at 10 µM; actives 0.59% (n = 330,000); P25098; AID 488847;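 active = inhibition of aptamer binding above 40%, roughly 3 SD of noise, on plates passing a quality check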;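 also: median bead fluorescence of bound FAM aptamer so fluorescent compounds give negative values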
The depositor's hits bear a star; ? = inconclusive; / = no result given. In the library only some 1.3% were active in any assay of this set; here they are far more common.

SMILES	B2AR ag	A1 inh	VLA-4 inh	NTR1 agonist	GRK2 inh
COc1cccc(CC2(CO)CCN(Cc3cnc(N4CCOCC4)s3)CC2)c1	-3.5	0.8	-2.0	-0.7	7.0
COc1ccc(/C=C/C(=O)Nc2cccc(C(C)=O)c2)cc1	-11.3	-3.1	5.5	5.8	88.0*
O=C1CCC(/C=C/c2ccccc2)=NN1Cc1ccccc1Cl	42.7*	-0.4	12.2	4.8	0.0
COC(=O)c1[nH]c2cc(OC)c(OC)cc2c1/C=N/Nc1ccccc1	15.2	-0.1	15.5	9.8	0.0
CC(C)C(NC(=O)c1ccccc1)c1nnc(SCC(=O)NC2CCCC2)n1C (stereo unspecified)	7.0	0.2	-2.4	1.4	3.0
O=C(O)Cc1ccc(NC(=O)C2CC=CCC2C(=O)O)cc1 (stereo unspecified)	/	-0.1	4.5	-0.6	44.0*
O=C1c2cccc3cccc(c23)C(=O)N1c1ccc2ncccc2c1	69.5*	-0.9	-3.2	7.0	0.0
CC1CCCC(C)N1C(=O)COC(=O)/C=C/c1ccco1 (stereo unspecified)	9.1	0.8	7.3	2.1	9.0
Cc1ccc(/C=C/C(=O)OCC(=O)NC(=O)NCc2ccco2)cc1	7.0	-0.1	-7.6	1.2	0.0
CCc1ccccc1NS(=O)(=O)c1ccc2[nH]cc(C(=O)NC3CCCC3)c(=O)c2c1	1.2	0.6	10.3	16.2	6.0
COc1ccc(C2CC(c3ccccc3)=NN2c2ccc(/C=N/NC(=O)c3ccncc3)cc2)cc1 (stereo unspecified)	13.2	1.4	-17.9	1.2	4.0
COc1ccc2cc3c(N)nn(C(=O)c4cccc([N+](=O)[O-])c4)c3nc2c1	3.6	-0.7	13.9	3.2	73.0*
N#CCCN(C(=O)COC(=O)c1n[nH]c2ccccc12)c1ccccc1	1.0	-0.2	16.0	1.4	0.0
C(#Cc1ccccc1)C[N+]1(CC#Cc2ccccc2)CCCC1	4.9	-0.2	7.8	1.6	0.0
O=C1CCC[C@@H]2Cc3nc4ccc(Cl)cc4cc3[C@@H]3CCN1[C@H]23	-7.2	/	/	/	/
O=C(Nc1ccnn1C1CCN(C(=O)CCc2ccc(F)cc2)CC1)C1CCOC1 (stereo unspecified)	0.5	-0.1	-2.8	1.1	1.0
COc1ccc(-n2nc(C#N)c(Cl)cc2=O)cc1	90.5*	/	/	-0.8	/
O=C(O)c1ccccc1Nc1cc(Cl)c2nonc2c1[N+](=O)[O-]	2.7	1.9	7.6	-0.4	2.0
CC(=O)NC(Cc1cccc(F)c1)C(=O)NC1CCN(c2ncccc2[N+](=O)[O-])CC1 (stereo unspecified)	-4.5	0.8	56.9*	0.4	3.0
COC(=O)c1ccc(COc2ccc(/C=C(\C#N)c3nc4ccccc4[nH]3)cc2OC)o1	42.9*	-0.7	-12.2	10.0	0.0
O=C(C#Cc1ccccc1)c1ccc([N+](=O)[O-])cc1	68.8*	/	/	-3.6	/
FC(F)(F)C1=Nc2cccc3cccc(c23)N1	81.6*	/	/	0.6	/
O=[N+]([O-])c1c(Nc2ccc(O)cc2)cc(Cl)c2nonc12	80.9*	1.2	27.3	-3.9	1.0
O=[n+]1c2c(n([O-])c3cc(F)ccc31)CCCC2	7.0	0.0	-2.8	-2.1	0.0
CN(C(=O)c1cccc(NC(=O)Cc2cccc(NC(=O)C3CCN(C(=O)C4CCCCC4)CC3)c2)c1)C1CCC1	-1.8	/	/	/	/
SMILES	B2AR ag	A1 inh	VLA-4 inh	NTR1 agonist	GRK2 inh
COc1ccc2cc(C#N)c(SCC(=O)N3CC(=O)Nc4ccccc43)nc2c1	19.4	1.5	-15.0	8.7	0.0
Cc1cccc(C(=O)Nc2ccc(C(=O)/C=C/c3ccncc3)cc2)c1	60.4*	-0.1	9.4	19.4	0.0
O=C(Nc1cccc(-c2nc3ncccc3o2)c1)c1sc2ccccc2c1Cl	29.8	1.1	5.5	20.5	0.0
c1ccc(CNc2nc(NCc3ccccc3)c3ccccc3n2)cc1	72.0*	-0.2	15.2	13.0	/
Cc1onc(-c2ccccc2)c1C(=O)NCCN1CCOCC1	8.1	-0.3	-2.8	-0.7	1.0
COc1ccc(NS(=O)(=O)c2ccc3c(c2)[C@H]2C=CC[C@H]2[C@@H](c2ccc(C(=O)O)cc2)N3)cc1	3.3	-0.1	-5.1	1.4	4.0
Cc1ccccc1CS(=O)(=O)c1nnc([C@H](Cc2ccccc2)NC(=O)OC(C)(C)C)o1	61.1*	0.9	43.9	-0.1	1.0
O=c1c2c3nc4ccccc4nc3n(-c3ccc4c(c3)OCCO4)c2ncn1C1CCCC1	52.9*	-0.7	-13.6	5.4	0.0
CCOc1ccc2nc(NCCNC(=O)Nc3cccc(C)c3)c(C#N)cc2c1	-0.6	7.5*	-19.6	7.5	0.0
O=C(COc1ccccc1Cl)Nc1ccc(N2CCCC2)cc1	-5.8	0.3	-35.6	11.5	54.0*
CCN(CC)c1ccc(/C=N/NC(=O)c2cccc(S(=O)(=O)Nc3ccccc3OC)c2)c(O)c1	26.9	-0.5	7.2	3.6	70.0*
O=C(N/C(=C\c1ccco1)C(=O)N1CCCC(CO)C1)c1ccccc1 (stereo unspecified)	6.4	-0.1	-8.4	-0.5	2.0
Cc1ccc(S(=O)(=O)N(C)/C(=N/S(=O)(=O)c2ccccc2)c2ccccc2)cc1	-16.7	0.1	-74.1	2.0	8.0
Cn1nc(-c2ccccn2)nc2c(=O)n(C)c(=O)nc1-2	73.8*	-0.9	33.2	-0.3	0.0
COc1cccc(OC)c1-c1nn2c(-c3cc(-c4ccccc4)n[nH]3)nnc2s1	100.4*	-0.7	22.6	3.1	24.0
CCN(CC)C(=O)[C@H]1C[C@H](CC(=O)NC(C)(C)C)C(=O)N2CCc3c([nH]c4cc(-c5ccco5)ccc34)[C@]12C	1.6	/	/	3.1	44.0*
Cc1cccc(NC(=O)CNCC(=O)Nc2cccc(C)c2C)c1C	1.3	1.8	10.3	3.5	5.0
Cc1ccc(C(=O)NCC(=O)N/N=C/c2cccs2)cc1C	-2.8	-0.2	4.6	-0.6	0.0
CC(=O)N1CCc2c(sc(NC(=O)Cc3ccc(C)cc3C)c2C#N)C1	4.2	-0.7	13.1	3.7	3.0
O=C1ON=C(c2cccc([N+](=O)[O-])c2)/C1=C/c1ccc(O)cc1	53.1*	-0.7	-33.3	37.9	11.0
Cc1ccc(C)c(OCC(=O)Nc2ccc(C(=O)O)cc2NC(=O)COc2cc(C)ccc2C)c1	-3.3	0.3	0.6	3.4	0.0
O=C(COc1ccc(/C=N/NC(=O)c2cc3ccccc3o2)cc1Br)Nc1ccccc1	-17.7	26.9*	26.6	1.0	16.0
N#C/C(=C/c1cccc([N+](=O)[O-])c1)C(=O)Nc1ccccc1O	57.4*	0.2	4.8	3.4	0.0
CC1(CC(=O)N/N=C/c2cc(Br)c(O)cc2O)OCCO1	12.8	0.5	13.8	1.0	0.0
Cc1ccc(C)c(NC(=S)NC(NC(=O)Cc2cccc3ccccc23)C(Cl)(Cl)Cl)c1 (stereo unspecified)	-4.4	11.6*	-6.0	12.6	1.0
COc1ccc2cc3c(N)nn(C(=O)C4CCC(C(C)(C)C)CC4)c3nc2c1 (stereo unspecified)	-15.3	-2.5	39.7	42.0*	4.0
NS(=O)(=O)c1ccc(CCNC(=O)c2ccccc2F)cc1	12.4	1.7	2.2	0.4	0.0
CC1CCc2c(sc3nc(C(C)(C)C)nc(N4CCN(C(=O)CCl)CC4)c23)C1 (stereo unspecified)	50.4*	?	15.1	37.8	0.0
